In PubChem BioAssay:
For some of these results: Results with a measured potency or affinity are listed apart. Activity calls are given as the source filed them.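 Rule for the calls, unless noted: active = primary screen activator hit with a dose response curve and TRPC4 channel activation at any tested dose; inactive = no activation, no dose response, or not a primary hit.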

Legend:
[1] = system: TRPC4 beta (transient receptor potential cation channel C4), mouse; assay: activators of mouse TRPC4 channel, confirmation, cell-based, Fluo4 calcium, HEK293 TRPC4beta/mu-opioid, duplicates, 10 µM (AID 2426;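 active = fluorescence ratio normalized to control raised more than 50% in primary screen plus both repeat runs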); conditions: Fluo4 calcium fluorescence, at 10 µM; stronger effect = higher value
[2] = system: transient receptor potential cation channel C4 beta (TRPC4), mouse; assay: activators of mouse TRPC4 channel, confirmation, cell-based, second round, Fluo4, HEK293 TRPC4beta/mu-opioid, 1 µM (AID 2461;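 active = primary screen active and over 50% activation in each of two duplicate runs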); conditions: Fluo4 calcium fluorescence, at 1 µM; stronger effect = higher value
[3] = system: TRPC4 (transient receptor potential cation channel C4 beta), mouse; assay: positive allosteric modulators of mouse TRPC4, confirmation, cell-based, second round, Fluo-4, HEK293 TRPC4beta/mu-opioid, 1 µM (AID 2554;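 active = primary screen hit whose fluorescence ratio, in both repeats, exceeds the weak agonist control mean by 3 SD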); conditions: DAMGO EC20, Fluo-4 calcium flux, at 1 µM; stronger effect = higher value
[4] = system: TRPC4 beta (transient receptor potential cation channel C4), mouse; assay: positive allosteric modulators of mouse TRPC4, confirmation, cell-based, Fluo-4, HEK293 TRPC4beta/mu-opioid (AID 2555;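 active = primary screen hit whose calcium fluorescence ratio, in both repeats, exceeds the weak agonist control mean by 3 SD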); conditions: DAMGO EC20, Fluo-4 calcium flux, at 10 µM; stronger effect = higher value
[5] = target: Short transient receptor potential channel 4 (Mus musculus) (UniProt Q9QUQ5); assay: inhibitors of mouse TRPC4 channel, confirmation, cell-based, Fluo4, HEK293 TRPC4beta/mu-opioid (AID 2636;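 active = calcium signal cut by more than 3 SD below the full-agonist control yet still positive, in both repeats and the earlier primary screen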); conditions: DAMGO, Fluo4 calcium flux, at 10 µM; stronger effect = higher value
[6] = target: Short transient receptor potential channel 4 (Mus musculus) (UniProt Q9QUQ5); assay: inhibitors of mouse TRPC4 channel, confirmation, cell-based, second round, Fluo4, HEK293 TRPC4beta/mu-opioid, 1 µM (AID 2637;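 active = calcium signal ratio cut to more than 3 SD under the fully stimulated control mean yet still positive, in both repeats and the primary screen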;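 for inhibition: percent of integrated ratio relative to wells lacking test compound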); conditions: Fluo4 calcium flux, DAMGO, at 1 µM; stronger effect = higher value
[7] = target: Short transient receptor potential channel 4 (Mus musculus) (UniProt Q9QUQ5); assay: mouse TRPC4 channel activators, dose response, cell-based, HEK293 TRPC4/mu-opioid, Fluo-4 calcium (AID 434937)
[8] = target: Short transient receptor potential channel 4 (Mus musculus) (UniProt Q9QUQ5); assay: TRPC4 positive allosteric modulators, dose response, cell-based, HEK293 TRPC4/mu-opioid, Fluo-4 calcium, EC20 DAMGO (AID 434941;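 active = earlier screen potentiator hit that boosts the TRPC4 ion channel at some dose, with a dose response; inactive = no potentiation, no dose response, or not a prior hit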;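 note: calcium entry triggered by an EC20 dose of DAMGO at the co-expressed mu-opioid receptor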)
[9] = target: Short transient receptor potential channel 6 (Mus musculus) (UniProt Q61143); assay: inhibition of mouse TRPC6 channel, confirmation, selectivity assay for TRPC4 inhibitor project, cell-based, HEK293, membrane potential dye, duplicate (AID 434948;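 active = active in primary screen and both duplicates, each dropping signal beyond three positive-control SD with fluorescence still positive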); conditions: HEK293 TRPC6, membrane potential dye fluorescence, at 10 µM, stimulated with maximal-effect acetylcholine; stronger effect = higher value
[10] = target: Short transient receptor potential channel 6 (Mus musculus) (UniProt Q61143); assay: activation of mouse TRPC6 channel, confirmation, selectivity assay for TRPC4 activator project, cell-based, HEK293, membrane potential dye, duplicate (AID 434950;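 active = membrane potential signal rise above negative control mean plus 3 SD in both duplicates, also active in the earlier TRPC4 screen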); conditions: HEK293 TRPC6, membrane potential fluorescence, at 10 µM; stronger effect = higher value
[11] = target: Short transient receptor potential channel 6 (Mus musculus) (UniProt Q61143); assay: TRPC6 potentiation by TRPC4 potentiator hits, confirmation, selectivity assay for TRPC4 potentiator project, HEK293 cells, membrane potential dye, duplicate (AID 434952;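 active = compound raising the membrane signal above positive-control mean plus 3 SD in both repeats, and a primary screen hit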); conditions: HEK293 TRPC6, membrane potential dye fluorescence, at 10 µM, maximal acetylcholine added after compound; stronger effect = higher value
[12] = target: Short transient receptor potential channel 4 (Mus musculus) (UniProt Q9QUQ5); assay: calcium flux activators in TRPC4/5HT1a cells, counter-screen for TRPC4 activator project, cell-based, second counter screen, HEK293 TRPC4/5HT1a, Fluo-4 (AID 434977;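 active = calcium signal rise above buffer-control mean plus 5 SD in both duplicates, and also a hit in the primary screen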); conditions: Fluo-4 calcium flux, at 10 µM; stronger effect = higher value
[13] = calcium flux inhibitors in TRPC4/5HT1a cells, confirmation, counter-screen for TRPC4 inhibitor project, cell-based, second counter screen, HEK293 TRPC4/5HT1a, Fluo-4 (AID 434978;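 active = primary screen active whose calcium signal fell more than 3 SD beyond the full-serotonin control mean in both duplicate plates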;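 for outcome: serotonin given first at submaximal then at maximal dose after compound preincubation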); conditions: Fluo-4 calcium flux, at 10 µM, serotonin added to trigger calcium flux; stronger effect = higher value
[14] = system: TRPC4 (mouse), co-expressed with 5HT1a in HEK293; assay: calcium flux potentiators in TRPC4/5HT1a cells, confirmation, counter-screen for TRPC4 potentiator project, cell-based, second counter screen, HEK293 TRPC4/5HT1a, Fluo-4 (AID 434979;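 active = signal rise over 3 SD above mean of control wells given weak agonist, in both repeats and first screen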); conditions: Fluo-4 calcium flux, at 10 µM, serotonin added at its EC20 dose; stronger effect = higher value
[15] = calcium flux activation in mu-opioid HEK293 cells, confirmation, counter-screen for TRPC4 activator project, cell-based, HEK293 mu-opioid receptor line (AID 449723;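 active = hit in primary screen, with calcium signal over 5 SD above buffer well mean in both duplicates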;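 note: counter screen cells carry the mu-opioid receptor alone and lack TRPC4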); conditions: Fluo-4 calcium fluorescence, at 10 µM; stronger effect = higher value
[16] = calcium flux enhancement in mu-opioid HEK293 cells, confirmation, counter-screen for TRPC4 allosteric potentiator project, cell-based, HEK293 mu-opioid receptor line (AID 449724;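 active = calcium signal rise more than 3 SD above the low-dose agonist control mean, in both duplicate plates and the primary screen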); conditions: Fluo-4 calcium flux, at 10 µM, compound added before EC20 DAMGO stimulus; stronger effect = higher value

Chain of Short transient receptor potential channel 6 (Mus musculus) (Q61143 whole entry, looked up): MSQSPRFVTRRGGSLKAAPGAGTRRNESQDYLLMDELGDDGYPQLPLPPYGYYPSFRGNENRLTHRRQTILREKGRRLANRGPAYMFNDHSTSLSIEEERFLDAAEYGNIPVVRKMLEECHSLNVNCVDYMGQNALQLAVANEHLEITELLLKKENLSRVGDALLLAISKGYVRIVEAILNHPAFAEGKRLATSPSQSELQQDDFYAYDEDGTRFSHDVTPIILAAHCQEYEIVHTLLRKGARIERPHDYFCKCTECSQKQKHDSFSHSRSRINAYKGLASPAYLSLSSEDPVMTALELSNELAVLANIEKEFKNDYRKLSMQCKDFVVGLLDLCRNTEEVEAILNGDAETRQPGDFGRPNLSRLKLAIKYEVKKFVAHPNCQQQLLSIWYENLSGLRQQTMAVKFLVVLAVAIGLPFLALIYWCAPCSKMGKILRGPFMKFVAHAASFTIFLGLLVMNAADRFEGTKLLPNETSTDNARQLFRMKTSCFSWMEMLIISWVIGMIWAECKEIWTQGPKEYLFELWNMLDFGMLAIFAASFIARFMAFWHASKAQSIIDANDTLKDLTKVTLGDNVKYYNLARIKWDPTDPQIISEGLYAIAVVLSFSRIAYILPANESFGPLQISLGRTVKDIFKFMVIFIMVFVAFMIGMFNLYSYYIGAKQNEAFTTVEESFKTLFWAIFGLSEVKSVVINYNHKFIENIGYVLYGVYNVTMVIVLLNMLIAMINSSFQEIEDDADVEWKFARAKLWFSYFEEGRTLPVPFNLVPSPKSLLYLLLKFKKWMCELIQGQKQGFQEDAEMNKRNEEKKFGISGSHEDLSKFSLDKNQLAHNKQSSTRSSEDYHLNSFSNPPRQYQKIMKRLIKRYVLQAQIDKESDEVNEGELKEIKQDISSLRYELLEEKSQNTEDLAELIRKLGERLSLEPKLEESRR
Chain of Short transient receptor potential channel 4 (Mus musculus) (Q9QUQ5 whole entry, looked up): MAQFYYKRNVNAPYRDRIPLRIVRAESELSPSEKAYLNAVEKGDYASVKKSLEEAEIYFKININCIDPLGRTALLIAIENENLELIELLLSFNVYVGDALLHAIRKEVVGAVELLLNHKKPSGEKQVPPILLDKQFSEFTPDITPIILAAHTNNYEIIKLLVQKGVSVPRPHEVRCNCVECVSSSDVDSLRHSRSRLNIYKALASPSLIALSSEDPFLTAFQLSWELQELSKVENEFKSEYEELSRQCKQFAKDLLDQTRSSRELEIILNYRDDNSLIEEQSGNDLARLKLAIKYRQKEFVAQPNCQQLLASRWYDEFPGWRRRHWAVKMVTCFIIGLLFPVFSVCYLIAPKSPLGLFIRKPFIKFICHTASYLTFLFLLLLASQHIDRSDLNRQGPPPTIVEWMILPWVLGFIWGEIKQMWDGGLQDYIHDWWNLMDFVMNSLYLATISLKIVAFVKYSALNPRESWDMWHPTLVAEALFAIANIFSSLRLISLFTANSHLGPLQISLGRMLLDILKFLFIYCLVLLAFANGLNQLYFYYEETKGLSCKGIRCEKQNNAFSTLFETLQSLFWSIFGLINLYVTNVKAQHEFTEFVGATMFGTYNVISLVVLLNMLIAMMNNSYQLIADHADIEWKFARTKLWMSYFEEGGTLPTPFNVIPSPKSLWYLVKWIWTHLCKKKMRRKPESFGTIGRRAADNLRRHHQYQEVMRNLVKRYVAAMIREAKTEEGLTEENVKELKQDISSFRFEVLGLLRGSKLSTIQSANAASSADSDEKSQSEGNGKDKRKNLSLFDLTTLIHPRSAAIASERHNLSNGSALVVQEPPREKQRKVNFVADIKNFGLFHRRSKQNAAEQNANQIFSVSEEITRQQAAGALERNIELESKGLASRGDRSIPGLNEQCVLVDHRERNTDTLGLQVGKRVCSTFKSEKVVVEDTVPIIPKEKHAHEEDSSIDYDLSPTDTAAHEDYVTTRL

## Cc1n[nH]c(C)c1CCCCOc1ccccc1F
[1]
  outcome: inactive
[2]
  outcome: inactive
[3]
  outcome: inactive
[4]
  outcome: inactive
[5]
  inhibition: 98% (active)
[6]
  inhibition: 65% (active)
[7]
  outcome: inactive
[8]
  outcome: inactive
[9]
  outcome: inactive
[10]
  outcome: inactive
[11]
  outcome: inactive
[12]
  outcome: inactive
[13]
  inhibition: 28.3% (active)
[14]
  outcome: inactive
[15]
  outcome: inactive
[16]
  outcome: inactive

## O=c1c2ccccc2nc(SCc2ccccc2)n1CC1CCCO1 (stereo unspecified)
[1]
  outcome: inactive
[2]
  outcome: inactive
[3]
  outcome: inactive
[4]
  outcome: inactive
[5]
  inhibition: 54% (active)
[6]
  outcome: inactive
[7]
  outcome: inactive
[8]
  outcome: inactive
[9]
  outcome: inactive
[10]
  outcome: inactive
[11]
  outcome: inactive
[12]
  outcome: inactive
[13]
  inhibition: 18.9% (active)
[14]
  outcome: inactive
[15]
  outcome: inactive
[16]
  outcome: inactive

## CC(C)NCC(O)COCCOc1ccc(C(C)(C)C)cc1 (stereo unspecified)
[1]
  outcome: inactive
[2]
  outcome: inactive
[3]
  outcome: inactive
[4]
  outcome: inactive
[5]
  inhibition: 97% (active)
[6]
  inhibition: 59% (active)
[7]
  outcome: inactive
[8]
  outcome: inactive
[9]
  outcome: inactive
[10]
  outcome: inactive
[11]
  outcome: inactive
[12]
  outcome: inactive
[13]
  inhibition: 28.6% (active)
[14]
  outcome: inactive
[15]
  outcome: inactive
[16]
  outcome: inactive

## CCOc1ccccc1N(CC)C(=O)c1nn(C)c2c1CSc1ccccc1-2
[1]
  outcome: inactive
[2]
  outcome: inactive
[3]
  outcome: inactive
[4]
  outcome: inactive
[5]
  inhibition: 95% (active)
[6]
  inhibition: 40% (active)
[7]
  outcome: inactive
[8]
  outcome: inactive
[9]
  outcome: inactive
[10]
  outcome: inactive
[11]
  outcome: inactive
[12]
  outcome: inactive
[13]
  inhibition: 18.7% (active)
[14]
  outcome: inactive
[15]
  outcome: inactive
[16]
  outcome: inactive

## C=CCc1ccccc1OCC(CN1CCCCC1)OC(C)=O (stereo unspecified)
[1]
  outcome: inactive
[2]
  outcome: inactive
[3]
  outcome: inactive
[4]
  outcome: inactive
[5]
  inhibition: 74% (active)
[6]
  inhibition: 43% (active)
[7]
  outcome: inactive
[8]
  outcome: inactive
[9]
  outcome: inactive
[10]
  outcome: inactive
[11]
  outcome: inactive
[12]
  outcome: inactive
[13]
  outcome: inactive
[14]
  outcome: inactive
[15]
  outcome: inactive
[16]
  outcome: inactive

## Cc1ccn2cc(CCNC(=O)c3ccc(Br)o3)nc2c1
[1]
  outcome: inactive
[2]
  outcome: inactive
[3]
  outcome: inactive
[4]
  outcome: inactive
[5]
  inhibition: 89% (active)
[6]
  outcome: inactive
[7]
  outcome: inactive
[8]
  outcome: inactive
[9]
  outcome: inactive
[10]
  outcome: inactive
[11]
  outcome: inactive
[12]
  outcome: inactive
[13]
  inhibition: 34.1% (active)
[14]
  outcome: inactive
[15]
  outcome: inactive
[16]
  outcome: inactive

## COCCn1c(SCc2ccccc2F)nc2ccccc2c1=O
[1]
  outcome: inactive
[2]
  outcome: inactive
[3]
  outcome: inactive
[4]
  outcome: inactive
[5]
  inhibition: 88% (active)
[6]
  outcome: inactive
[7]
  outcome: inactive
[8]
  outcome: inactive
[9]
  outcome: inactive
[10]
  outcome: inactive
[11]
  outcome: inactive
[12]
  outcome: inactive
[13]
  inhibition: 20.8% (active)
[14]
  outcome: inactive
[15]
  outcome: inactive
[16]
  outcome: inactive

## NC(=O)c1nsc(C(=O)N(Cc2ccccc2F)C(C(=O)NCC2CCCO2)c2ccc(F)cc2)c1N (stereo unspecified)
[1]
  outcome: inactive
[2]
  outcome: inactive
[3]
  outcome: inactive
[4]
  outcome: inactive
[5]
  inhibition: 93% (active)
[6]
  inhibition: 50% (active)
[7]
  outcome: inactive
[8]
  outcome: inactive
[9]
  outcome: inactive
[10]
  outcome: inactive
[11]
  outcome: inactive
[12]
  outcome: inactive
[13]
  inhibition: 26.4% (active)
[14]
  outcome: inactive
[15]
  outcome: inactive
[16]
  outcome: inactive

## CC(=O)Nc1ccc(S(=O)(=O)Nc2nc3ccc(C)cc3s2)cc1
[1]
  outcome: inactive
[2]
  outcome: inactive
[3]
  outcome: inactive
[4]
  outcome: inactive
[5]
  inhibition: 65% (active)
[6]
  outcome: inactive
[7]
  outcome: inactive
[8]
  outcome: inactive
[9]
  outcome: inactive
[10]
  outcome: inactive
[11]
  outcome: inactive
[12]
  outcome: inactive
[13]
  outcome: inactive
[14]
  outcome: inactive
[15]
  outcome: inactive
[16]
  outcome: inactive

## Cc1ccc(OCC(COCc2ccccc2)NC(C)C)cc1 (stereo unspecified)
[1]
  outcome: inactive
[2]
  outcome: inactive
[3]
  outcome: inactive
[4]
  outcome: inactive
[5]
  inhibition: 85% (active)
[6]
  outcome: inactive
[7]
  outcome: inactive
[8]
  outcome: inactive
[9]
  inhibition: 5% (active)
[10]
  outcome: inactive
[11]
  outcome: inactive
[12]
  outcome: inactive
[13]
  inhibition: 42.1% (active)
[14]
  outcome: inactive
[15]
  outcome: inactive
[16]
  outcome: inactive

## CN(C)c1ccc([N+](=O)[O-])cc1C(=O)NCC(c1ccco1)N(C)C (stereo unspecified)
[1]
  outcome: inactive
[2]
  outcome: inactive
[3]
  outcome: inactive
[4]
  outcome: inactive
[5]
  inhibition: 58% (active)
[6]
  outcome: inactive
[7]
  outcome: inactive
[8]
  outcome: inactive
[9]
  outcome: inactive
[10]
  outcome: inactive
[11]
  outcome: inactive
[12]
  outcome: inactive
[13]
  outcome: inactive
[14]
  outcome: inactive
[15]
  outcome: inactive
[16]
  outcome: inactive

## CN(C)C(CNC(=O)CCc1nc2ccccc2s1)c1ccccc1 (stereo unspecified)
[1]
  outcome: inactive
[2]
  outcome: inactive
[3]
  outcome: inactive
[4]
  outcome: inactive
[5]
  inhibition: 96% (active)
[6]
  inhibition: 86% (active)
[7]
  outcome: inactive
[8]
  outcome: inactive
[9]
  outcome: inactive
[10]
  outcome: inactive
[11]
  outcome: inactive
[12]
  outcome: inactive
[13]
  outcome: inactive
[14]
  outcome: inactive
[15]
  outcome: inactive
[16]
  outcome: inactive

## O=[N+]([O-])c1cccc(-c2nnc(C3CC3)o2)c1
[1]
  outcome: inactive
[2]
  outcome: inactive
[3]
  outcome: inactive
[4]
  outcome: inactive
[5]
  inhibition: 68% (active)
[6]
  inhibition: 38% (active)
[7]
  outcome: inactive
[8]
  outcome: inactive
[9]
  outcome: inactive
[10]
  outcome: inactive
[11]
  outcome: inactive
[12]
  outcome: inactive
[13]
  outcome: inactive
[14]
  outcome: inactive
[15]
  outcome: inactive
[16]
  outcome: inactive

## COc1cccc(/C=C2\SC(=S)N(NS(=O)(=O)c3ccc(C)cc3)C2=O)c1OC
[1]
  outcome: inactive
[2]
  outcome: inactive
[3]
  outcome: inactive
[4]
  outcome: inactive
[5]
  inhibition: 95% (active)
[6]
  outcome: inactive
[7]
  outcome: inactive
[8]
  outcome: inactive
[9]
  outcome: inactive
[10]
  outcome: inactive
[11]
  outcome: inactive
[12]
  outcome: inactive
[13]
  inhibition: 4.07% (active)
[14]
  outcome: inactive
[15]
  outcome: inactive
[16]
  outcome: inactive

## CC(C)NC(=S)N1CCN(C/C=C/c2ccccc2)CC1
[1]
  outcome: inactive
[2]
  outcome: inactive
[3]
  outcome: inactive
[4]
  outcome: inactive
[5]
  inhibition: 71% (active)
[6]
  outcome: inactive
[7]
  outcome: inactive
[8]
  outcome: inactive
[9]
  outcome: inactive
[10]
  outcome: inactive
[11]
  outcome: inactive
[12]
  outcome: inactive
[13]
  outcome: inactive
[14]
  outcome: inactive
[15]
  outcome: inactive
[16]
  outcome: inactive

## C=CCN(CC(O)c1cccc([N+](=O)[O-])c1)C(C)CCc1ccccc1 (stereo unspecified)
[1]
  outcome: inactive
[2]
  outcome: inactive
[3]
  outcome: inactive
[4]
  outcome: inactive
[5]
  inhibition: 79% (active)
[6]
  outcome: inactive
[7]
  outcome: inactive
[8]
  outcome: inactive
[9]
  outcome: inactive
[10]
  outcome: inactive
[11]
  outcome: inactive
[12]
  outcome: inactive
[13]
  inhibition: 25.6% (active)
[14]
  outcome: inactive
[15]
  outcome: inactive
[16]
  outcome: inactive
